Records with an inconclusive call do not appear. A call without a number means that no potency is given here. Some structures have more than one record in an assay (separate samples or runs), and their calls can disagree. Calls of active or inactive are those of the source. Unless noted, calls come from the whole dose curve.
Key:
[1] = Nuclear factor erythroid 2-related factor 2/antioxidant responsive element (Nrf2/ARE) small molecule agonists: qHTS cell viability counter screen in human keratinocytes (AID 1919968; active = well fitted curve in the direction sought with a large enough effect in the repeat runs; an effect the other way counts as inactive or inconclusive; note: nearly all actives have a fitted effect of over 55% in size)
Method in brief: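 KeratinoSens cells (HaCaT keratinocytes stably carrying an ARE-luciferase reporter) were seeded at 1,500 cells/well and rested 5 h at 37 C/5% CO2. They were then exposed to compounds in DMSO for 23 h. Viability was read by CellTiter-Fluor fluorescence after 1 h.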

[2] = Nuclear factor erythroid 2-related factor 2/antioxidant responsive element (Nrf2/ARE) small molecule agonists: luciferase reporter gene qHTS assay in human keratinocytes (AID 1919969); note: nearly all actives have a fitted effect of over 35% in size
[3] = target: Gonadotropin-releasing hormone receptor (Homo sapiens) (UniProt P30968); assay: Human gonadotropin-releasing hormone receptor (GnRHR) small molecule agonists, calcium flux assay in GnRHR-HEK293 cells (AID 1920063); note: nearly all actives have a fitted effect of over 35% in size
Gonadotropin-releasing hormone receptor (Homo sapiens), sequence (P30968 whole entry, looked up): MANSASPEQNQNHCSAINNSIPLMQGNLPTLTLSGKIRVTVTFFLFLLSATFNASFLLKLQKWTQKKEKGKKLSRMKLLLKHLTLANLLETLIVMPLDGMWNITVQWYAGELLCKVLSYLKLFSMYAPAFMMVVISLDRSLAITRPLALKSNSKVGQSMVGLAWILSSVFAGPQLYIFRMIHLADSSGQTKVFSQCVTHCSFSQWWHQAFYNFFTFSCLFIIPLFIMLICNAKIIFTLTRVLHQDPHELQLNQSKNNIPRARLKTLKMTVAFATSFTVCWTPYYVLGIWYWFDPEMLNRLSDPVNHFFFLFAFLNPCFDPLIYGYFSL
Method in brief: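 HEK293 cells stably expressing human GnRHR were plated 18 h at 37 °C, loaded with calcium dye 1 h at 37 °C, then given compound in agonist mode; fluorescence (Ex/Em 480/540) read kinetically for 3 min at 1 s intervals.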

[4] = target: KiSS-1 receptor (Homo sapiens) (UniProt Q969F8); assay: Human kisspeptin (KISS1R) small molecule agonists, calcium flux assay in KISS1R-HEK293 cells (AID 1920064; active = well fitted curve in the direction sought with a large enough effect in the repeat runs; an effect the other way counts as inactive or inconclusive)
KiSS-1 receptor (Homo sapiens), sequence (Q969F8 whole entry, looked up): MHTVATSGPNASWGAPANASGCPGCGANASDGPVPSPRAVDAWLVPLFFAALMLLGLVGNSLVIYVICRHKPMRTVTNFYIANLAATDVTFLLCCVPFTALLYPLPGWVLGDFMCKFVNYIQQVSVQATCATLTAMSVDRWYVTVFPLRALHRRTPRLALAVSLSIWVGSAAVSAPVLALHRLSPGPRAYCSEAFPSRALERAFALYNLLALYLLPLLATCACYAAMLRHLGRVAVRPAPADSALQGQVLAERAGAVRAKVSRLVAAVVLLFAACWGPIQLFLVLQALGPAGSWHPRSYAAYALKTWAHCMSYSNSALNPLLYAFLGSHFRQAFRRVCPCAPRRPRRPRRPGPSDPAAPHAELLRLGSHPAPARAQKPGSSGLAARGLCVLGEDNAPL
Method in brief: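 HEK293 cells stably expressing human KISS1R were plated 18 h at 37 °C, loaded with calcium dye for 1 h at 37 °C, then given compound by pin tool. Fluorescence (Ex/Em 480/540) was read kinetically for 3 min.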

[5] = G protein-coupled receptor (GPCR) small molecule agonists, calcium flux assay: HEK293 wild type cell line counter screen (AID 1920065)
Method in brief: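 Cells were plated and cultured 18 h at 37 C/5% CO2, then loaded with calcium dye for 1 h at 37 C. Compounds in DMSO were pin-transferred in agonist mode, and fluorescence (Ex/Em 480/540) was read kinetically for 3 min at 1 s intervals.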

[6] = p53 small molecule agonists, cell-based qHTS assay with human liver microsomes (AID 1963577);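 note: p53 response element beta-lactamase reporter cells with liver microsomes plus NADPH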
Method in brief: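 Steps: plate p53RE-bla cells, incubate 5 h at 37 C; add compound in DMSO; add microsomes (0.5 mg/mL final) and NADPH (0.5 mg/mL final); incubate 16 h at 37 C; add LiveBLAzer, 2 h RT; read fluorescence.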

[7] = p53 small molecule agonists, cell-based qHTS assay with rat liver microsomes (AID 1963578)
Method in brief: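 Metabolic activation is supplied by rat liver microsomes with NADPH (each 0.5 mg/mL final). p53RE-bla cells incubate with compound 16 h at 37 C; reporter activity is measured by LiveBLAzer fluorescence.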

[8] = p53 small molecule agonists, cell-based qHTS assay with human liver microsomes: qHTS cell viability counter screen (AID 1963579); note: nearly all actives have a fitted effect of over 45% in size
Method in brief: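 After the 460/530 nm beta-lactamase read, CellTiter-Glo was added to the same wells and luminescence measured after 30 min at room temperature, giving viability of p53RE-bla cells treated 16 h with compounds plus microsomes and NADPH.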

[9] = p53 small molecule agonists, cell-based qHTS assay with rat liver microsomes: qHTS cell viability counter screen (AID 1963580); note: nearly all actives have a fitted effect of over 45% in size
Method in brief: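 HCT-116 p53RE-bla, 4,000 cells/well, 5 h pre-incubation; cpd + rat liver microsomes 0.5 mg/mL + NADPH 0.5 mg/mL (final); 16 h, 37 C; CellTiter-Glo, 30 min RT; luminescence.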

[10] = p53 small molecule agonists, cell-based qHTS assay: qHTS cell viability counter screen (AID 1963581); note: nearly all actives have a fitted effect of over 45% in size
Method in brief: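 p53RE-bla HCT-116 cells were exposed to compounds for 16 h at 37 C; after the beta-lactamase FRET read in the same wells, CellTiter-Glo was added and luminescence (intracellular ATP) read after 30 min at room temperature.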

[11] = p53 small molecule agonists, cell-based qHTS assay (AID 1963582; active = well fitted activation curve with a large enough effect in the signal ratio in the repeat runs, not every such curve was filed as active; the % refers to the signal ratio)
Method in brief: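 p53RE-bla beta-lactamase reporter cells rested 5 h at 37 C/5% CO2, then received compounds in DMSO by pin transfer and were incubated 16 h at 37 C. LiveBLAzer B/G FRET substrate was loaded for 2 h at room temperature before fluorescence reading.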

[12] = target: 5-hydroxytryptamine receptor 2A (Homo sapiens) (UniProt P28223); assay: 5-hydroxytryptamine receptor 2A (HTR2A) small molecule antagonists, cell-based qHTS assay (AID 1963586); note: nearly all actives have a fitted effect of over 45% in size
5-hydroxytryptamine receptor 2A (Homo sapiens), sequence (P28223 whole entry, looked up): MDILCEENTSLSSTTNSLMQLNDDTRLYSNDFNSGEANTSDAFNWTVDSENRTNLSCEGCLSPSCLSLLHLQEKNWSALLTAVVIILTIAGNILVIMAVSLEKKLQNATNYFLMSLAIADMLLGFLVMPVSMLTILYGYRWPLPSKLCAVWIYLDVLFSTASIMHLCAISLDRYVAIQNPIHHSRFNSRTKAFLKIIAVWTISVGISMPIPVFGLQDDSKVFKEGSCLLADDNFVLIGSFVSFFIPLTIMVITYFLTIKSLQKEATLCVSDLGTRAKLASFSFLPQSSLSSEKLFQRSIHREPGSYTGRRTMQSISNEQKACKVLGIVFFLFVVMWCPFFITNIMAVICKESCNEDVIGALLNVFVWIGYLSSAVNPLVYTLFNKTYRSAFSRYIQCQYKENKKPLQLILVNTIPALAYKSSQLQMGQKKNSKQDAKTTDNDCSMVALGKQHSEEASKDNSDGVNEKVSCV
Method in brief: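 Antagonist-mode intracellular calcium assay: DOI (4 nM) added after 5 min compound pre-incubation at room temperature to dye-loaded HTR2A-CHO cells. Fluorescence followed for 3 min, sampled every second.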

[13] = target: 5-hydroxytryptamine receptor 2A (Homo sapiens) (UniProt P28223); assay: 5-hydroxytryptamine receptor 2A (HTR2A) small molecule agonists, cell-based qHTS assay (AID 1963587); note: nearly all actives have a fitted effect of over 30% in size
Method in brief: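 Kinetic calcium-flux fluorescence (2 min, 1 sec intervals) after compound addition in agonist mode. HTR2A-CHO cells were cultured 18 h, then dye-loaded 1 h at 37 C.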

[14] = target: Muscarinic acetylcholine receptor M1 (Homo sapiens) (UniProt P11229); assay: Cholinergic receptor muscarinic 1 (CHRM1) small molecule antagonists, cell-based qHTS assay (AID 1963588); note: nearly all actives have a fitted effect of over 40% in size
Muscarinic acetylcholine receptor M1 (Homo sapiens), sequence (P11229 whole entry, looked up): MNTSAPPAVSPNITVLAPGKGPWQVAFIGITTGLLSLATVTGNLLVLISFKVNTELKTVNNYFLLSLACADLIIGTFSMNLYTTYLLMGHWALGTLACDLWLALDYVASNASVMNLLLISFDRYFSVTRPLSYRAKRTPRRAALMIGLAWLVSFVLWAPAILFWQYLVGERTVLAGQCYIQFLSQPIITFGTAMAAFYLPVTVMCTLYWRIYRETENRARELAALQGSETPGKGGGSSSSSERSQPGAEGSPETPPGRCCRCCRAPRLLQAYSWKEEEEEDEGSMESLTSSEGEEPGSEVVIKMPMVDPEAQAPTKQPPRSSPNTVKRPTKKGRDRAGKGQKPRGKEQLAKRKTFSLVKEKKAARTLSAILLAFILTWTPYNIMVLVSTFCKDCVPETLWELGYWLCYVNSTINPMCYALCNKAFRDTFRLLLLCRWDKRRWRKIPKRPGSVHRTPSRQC
Method in brief: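 CHRM1-CHO calcium-flux assay, antagonist mode. Cells were seeded 18 h, dye-loaded 1 h at 37 C and given compound for 5 min at RT, then acetylcholine was added at 50nM. FDSS fluorescence was read 3 min; 15 concentrations, three runs.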

[15] = target: Muscarinic acetylcholine receptor M1 (Homo sapiens) (UniProt P11229); assay: Cholinergic receptor muscarinic 1 (CHRM1) small molecule agonists, cell-based qHTS assay (AID 1963589); note: nearly all actives have a fitted effect of over 35% in size; note: potency is the fitted concentration of half-maximal effect
Method in brief: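 CHO cells stably expressing human CHRM1, seeded 18 h at 37 C/5% CO2, dye-loaded 1 h at 37 C, then given compound in agonist mode; intracellular calcium fluorescence read kinetically at 1 s intervals. Fifteen concentrations, three independent runs.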

[16] = cAMP Responsive Elements (CRE) small molecule agonists, cell-based qHTS assay (AID 1963590)
Method in brief: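 CRE-bla HEK 293T cells in DMEM with 10% dialyzed FBS, NEAA, pyruvate and 25 mM HEPES were plated 18 h at 37 C/5% CO2, then exposed to compounds in DMSO for 3 h before LiveBLAzer B/G FRET substrate addition.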

[17] = cAMP Responsive Elements (CRE) small molecule antagonists, cell-based qHTS assay (AID 1963591; active = well fitted inhibition curve with a large enough effect in the signal ratio in the repeat runs, not every such curve was filed as active; the % refers to the signal ratio)
Method in brief: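 CRE-bla HEK293T cells were plated 18 h at 37 °C/5% CO2, pinned with compound in DMSO, then stimulated with NKH477 at 0.25 uM final for 3 h. LiveBLAzer B/G FRET substrate was added and plates incubated 2 h at room temperature.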

[18] = target: Beta-2 adrenergic receptor (Homo sapiens) (UniProt P07550); assay: Adrenergic beta2 receptor (ADRB2) small molecule antagonists, cell-based qHTS assay (AID 1963592); note: series mostly up to about 92 µM; nearly all actives have a fitted effect of over 50% in size
Beta-2 adrenergic receptor (Homo sapiens), sequence (P07550 whole entry, looked up): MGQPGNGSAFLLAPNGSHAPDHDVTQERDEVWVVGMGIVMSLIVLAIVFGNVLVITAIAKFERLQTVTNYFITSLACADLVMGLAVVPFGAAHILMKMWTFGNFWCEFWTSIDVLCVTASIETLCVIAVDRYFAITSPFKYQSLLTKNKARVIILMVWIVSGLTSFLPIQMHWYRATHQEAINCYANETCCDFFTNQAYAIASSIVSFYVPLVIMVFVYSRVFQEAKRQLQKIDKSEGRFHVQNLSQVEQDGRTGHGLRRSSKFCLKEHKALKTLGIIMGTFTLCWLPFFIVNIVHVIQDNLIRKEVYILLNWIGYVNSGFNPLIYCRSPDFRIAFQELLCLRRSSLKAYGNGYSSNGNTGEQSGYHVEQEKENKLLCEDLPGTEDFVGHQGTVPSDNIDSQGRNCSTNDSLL
Method in brief: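 Cells (CHO, stable ADRB2 overexpression) incubated 18-20hr at 37C; compounds added from DMSO; agonist mix (1nM isoproterenol, 100uM IBMX, 25uM Ro-20-1724) added; 0.5hr RT; d2-cAMP and anti-cAMP-cryptate added; 1hr RT; 665/615 nm read.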

[19] = target: D(2) dopamine receptor (Homo sapiens) (UniProt P14416); assay: Dopamine D2 receptor (DRD2) small molecule agonists, cell-based qHTS assay (AID 1963594); note: nearly all actives have a fitted effect of over 35% in size
D(2) dopamine receptor (Homo sapiens), sequence (P14416 whole entry, looked up): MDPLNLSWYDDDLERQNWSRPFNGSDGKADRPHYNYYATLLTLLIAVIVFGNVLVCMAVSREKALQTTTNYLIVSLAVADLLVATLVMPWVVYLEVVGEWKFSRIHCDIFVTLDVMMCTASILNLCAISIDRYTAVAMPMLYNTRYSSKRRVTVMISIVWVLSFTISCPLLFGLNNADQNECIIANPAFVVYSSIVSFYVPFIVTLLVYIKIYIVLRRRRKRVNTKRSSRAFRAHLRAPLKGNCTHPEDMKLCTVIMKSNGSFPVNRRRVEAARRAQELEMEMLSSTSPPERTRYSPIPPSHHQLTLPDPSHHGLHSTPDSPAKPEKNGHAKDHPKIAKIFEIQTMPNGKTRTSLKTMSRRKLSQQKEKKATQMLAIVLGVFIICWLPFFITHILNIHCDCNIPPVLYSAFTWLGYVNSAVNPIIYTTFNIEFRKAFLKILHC
Method in brief: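 cAMP accumulation in DRD2-HEK293 cells measured by HTRF after 1 h detection; compounds added 10 min before NKH477 (200nM […]) forskolin-analogue stimulation, 30 min at room temperature, with Ro20-1724 present at 0.1 mM final.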

[20] = target: D(2) dopamine receptor (Homo sapiens) (UniProt P14416); assay: Dopamine D2 receptor (DRD2) small molecule antagonists, cell-based qHTS assay (AID 1963595; active = well fitted inhibition curve with a large enough effect in the signal ratio in the repeat runs, with a control signal flat; the % refers to the signal ratio)
Method in brief: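 Readout: HTRF cAMP, cAMP-d2 competing with cellular cAMP for anti-cAMP cryptate, read after 1 h. Cells: DRD2-HEK293. Conditions: 0.1 mM Ro20-1724, 12 nM quinpirole, 200 nM NKH477, 30 min RT.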

SMILES	Potency [1]	Potency [2]	Potency [3]	Potency [4]	Potency [5]	Potency [6]	Potency [7]	Potency [8]	Potency [9]	Potency [10]	Potency [11]	Potency [12]	Potency [13]	Potency [14]	Potency [15]	Potency [16]	Potency [17]	Potency [18]	Potency [19]	Potency [20]
CCCCCNCCCCC	inactive	inactive	inactive	inactive	inactive	inactive	inactive	inactive	inactive	inactive	inactive	inactive	inactive	inactive	inactive	inactive	inactive	inactive	inactive	inactive
C1N2CN3CN1CN(C2)C3	inactive	inactive	inactive	inactive	inactive	inactive	inactive	inactive	inactive	inactive	inactive	inactive	inactive	inactive	inactive	inactive	inactive	inactive	inactive	inactive
CC1(C)S[C@@H]2[C@H](NC(=O)COc3ccccc3)C(=O)N2[C@H]1C(=O)O	inactive	inactive	inactive	inactive	inactive	inactive	inactive	inactive	inactive	inactive	inactive	inactive	inactive	inactive	inactive	inactive	inactive	inactive	inactive	inactive
CC(=O)OCCC(C)C	inactive	inactive	inactive	inactive	inactive	inactive	inactive	inactive	inactive	inactive	inactive	inactive	inactive	inactive	inactive	inactive	inactive	inactive	inactive	inactive
C=Cc1cccc(C)c1	inactive	inactive	inactive	inactive	inactive	inactive	inactive	inactive	inactive	inactive	inactive	inactive	inactive	inactive	inactive	inactive	inactive	inactive	inactive	inactive
C=CC(=O)OCCCCCCCC(C)C	inactive	inactive	inactive	inactive	inactive	inactive	inactive	inactive	inactive	inactive	inactive	inactive	inactive	inactive	inactive	inactive	inactive	inactive	inactive	inactive
OCCCc1ccccc1	inactive	inactive	inactive	inactive	inactive	inactive	inactive	inactive	inactive	inactive	inactive	inactive	inactive	inactive	inactive	inactive	inactive	inactive	inactive	inactive
COCCOCCOCCO	inactive	inactive	inactive	inactive	inactive	inactive	inactive	inactive	inactive	inactive	inactive	inactive	inactive	inactive	inactive	inactive	inactive	inactive	inactive	inactive
OCCOCCOCCOCCO	inactive	inactive	inactive	inactive	inactive	inactive	inactive	inactive	inactive	inactive	inactive	inactive	inactive	inactive	inactive	inactive	inactive	inactive	inactive	
CC1(C)O[C@@H]2[C@@H](CO[C@@]3(COS(N)(=O)=O)OC(C)(C)O[C@@H]23)O1	inactive	inactive	inactive	inactive	inactive	inactive	inactive	inactive	inactive	inactive	inactive	inactive	inactive	inactive	inactive	inactive	inactive	inactive	inactive	inactive
O=CCc1ccccc1	inactive	inactive	inactive	inactive	inactive	inactive	inactive	inactive	inactive	inactive	inactive	inactive	inactive	inactive	inactive	inactive	inactive	inactive	inactive	inactive
CC(CCC(=O)O)(c1ccc(O)cc1)c1ccc(O)cc1	inactive	inactive	inactive	inactive	inactive	inactive	inactive	inactive	inactive	inactive	inactive	inactive	inactive	inactive	inactive	inactive	inactive	inactive	inactive	inactive
COC(=O)CC(=O)OC	inactive	inactive	inactive	inactive	inactive	inactive	inactive	inactive	inactive	inactive	inactive	inactive	inactive	inactive	20.3 µM (active) and inactive	inactive	inactive	inactive	inactive	inactive
CCCCNC(N)=O	inactive	inactive	inactive	inactive	inactive	inactive	inactive	inactive	inactive	inactive	inactive	inactive	inactive	inactive	inactive	inactive	inactive	inactive	inactive	inactive
CCCCCC(=O)O	inactive	inactive	inactive	inactive	inactive	inactive	inactive	inactive	inactive	inactive	inactive	inactive	inactive	inactive	inactive	inactive	inactive	inactive	inactive	inactive
